Reference: PubChem BioAssay AID1345082 (National Center for Advancing Translational Sciences (NCATS), 2018)
The campaign covered roughly 94,000 compounds. About 4,000 (4.3%) were called active. Inconclusive results (about 29%) are left out. Only a selection was taken, and actives are over-represented in it overall. Unmarked numbers belong to inactive results. Calls follow the shape of the dose curve; as a rule, active = well fitted inhibition curve with a large enough effect; inconclusive = small, poorly fitted or top-dose-only effect; inactive = no such curve, though single readings can be large or run the other way.

Assay: Cytotoxic Profiling in NIH 3T3 Cell Line of Diverse Libraries Using Quantitative High-Throughput Screening; also: nearly all actives have a fitted effect of over 55% in size
Conditions: NIH 3T3 viability, CellTiter-Glo ATP luminescence, 48-72 h; series mostly up to 96.7 µM; activity change, negative = cytotoxicity: at the top concentration
In short: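 Viability of NIH 3T3 cells after 48 or 72 hr compound treatment at 37 °C was assessed by CellTiter-Glo, with luminescence imaged following a 10 min room-temperature step.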
% is scaled to controls: 0 for no effect and ±100 for the full control effect; potency is read from the fitted curve at half-maximal effect.

| Structure (SMILES) | activity change, negative = cytotoxicity | outcome | Potency |
| --- | --- | --- | --- |
| COc1ccc(-c2ccc3ncc(Nc4ccc(C(F)(F)F)cc4)n3n2)cn1 |  |  | 79.4 µM (active) |
| COc1cccc(CCC(=O)N2C[C@@H](Oc3ccccc3)C[C@@H]2C(=O)N2CCOCC2)c1 | -15.4% |  |  |
| Cc1cc(C)cc(-c2ccc(CN3CCCC(NC(=O)c4ccccc4)C3)cc2)c1 (stereo not drawn) |  |  | 22.4 µM (active) |
| Cn1cc(CN2CCOC[C@H]2c2ncc(-c3cccc(F)c3)[nH]2)c2ccccc21 |  |  | 39.8 µM (active) |
| COc1ccc2c(c1)nc1n2[C@@H](CNC(=O)c2ccncc2)COC1 | -26.6% [at 174 µM] |  |  |
| O=C1CC(c2ccccc2)N(C(=O)CNC(=O)NCc2ccc(F)cc2)CCCCCN1 (stereo not drawn) | -6.97% |  |  |
| O=C(O)C[C@@H]1CCN(C(=O)C(=O)O)C[C@@H]1CC1=NCCc2cc(F)ccc21 | -4.26% [at 174 µM] |  |  |
| CS(=O)(=O)c1cnc(NCCN2CCOCC2)nc1C1CCCNC1 (stereo not drawn) | -2.38% |  |  |
| O=C(N1CCN(c2cc(-c3ccc(Cl)cc3)[nH]n2)CC1)C1(c2ccccc2)CC1 |  |  | 35.5 µM (active) |
| O=C(NCCc1ccc(Cl)cc1)c1ccc2oc(-c3cccnc3)nc2c1 | -15.1% |  |  |
| COc1ccc(C(C)NC(=O)CN2C(=O)C(c3ccccc3)=NC2(C)C)cc1 (stereo not drawn) | -8.44% |  |  |
| O=C(NCC1CCOCC1)Nc1cccc(Cl)c1 | -7.43% |  |  |
| Cc1noc(C)c1S(=O)(=O)N1CCC2(CC1)CN(c1ccccc1)C2=O | -6.57% |  |  |
| COc1cccc(F)c1C(=O)N1C[C@H](N)C[C@H]1C(=O)NC(C)C |  | inactive |  |
| CC(C)CN1C(=O)c2cccn2CC1C(=O)NCC1CCN(Cc2cccc(F)c2)CC1 (stereo not drawn) | -14.1% |  |  |
| O=C(c1nc(-c2cccnc2)c2cnccn12)N1CCN(c2ncccn2)CC1 | -8.83% |  |  |
| O=C([C@H]1C[C@@H](F)CN1S(=O)(=O)c1ccc(F)c(Cl)c1)N1CCOCC1 | -0.937% |  |  |
| Cc1n[nH]c(C)c1CCC(=O)N1CCCC(c2ccc(C(=O)O)cc2)C1 (stereo not drawn) | -7.96% |  |  |
| COCCNC(=O)N1CCc2nn(Cc3ccccc3)c(=O)n2CC1 | -7.78% |  |  |
| COc1cccc(C(=O)N2CCC(Cc3nc(-c4cnccn4)no3)CC2)c1 | -14.6% |  |  |
| O=C(NCc1ccc(F)cc1)C1COC2(CCCCC2)N1C(=O)c1ccccc1 (stereo not drawn) | -8.67% |  |  |
| COCCC1(NC(=O)C2CCOCC2)CCN(C(=O)C2COc3ccccc3O2)CC1 (stereo not drawn) | -5.99% |  |  |
| Cn1ccc(Nc2cc3c(cn2)CN(CCc2ccccc2)CCN3)n1 |  |  | 79.4 µM (active) |
| COC(=O)[C@@H]1C[C@H](NC(=O)c2c(Cl)cccc2Cl)CN1C | 0.966% |  |  |

| Structure (SMILES) | activity change, negative = cytotoxicity | outcome | Potency |
| --- | --- | --- | --- |
| O=C(NCc1ccccc1)c1ccc2nnc(C3CC3)n2c1 | -24.4% [at 138 µM] |  |  |
| CC(=O)N1CCC[C@@H]1C(=O)N1CCC(N2CCOC2=O)CC1 | -12.4% [at 138 µM] |  |  |
| CCN1C(=O)C2CC3(CCN(C(=O)c4cc5ccccc5[nH]4)CC3)CN2C1=O (stereo not drawn) | -24.2% |  |  |
| COc1ccc(-c2noc(-c3nnn4c3COC(c3ccc(F)cc3)C4)n2)cc1 (stereo not drawn) | -4.85% |  |  |
| CN(C)C(=O)c1cccnc1OC1CCN(C(=O)c2ccc(Br)o2)C1 (stereo not drawn) |  | inactive |  |
| COCC(=O)N(C1CCOCC1)C1CCN(S(=O)(=O)c2ccccc2)CC1 |  | inactive |  |
| CC(=O)NCCC(=O)N1Cc2ccccc2CC2(CCCCN2CC2CCNC2)C1 (stereo not drawn) | -0.729% |  |  |
| CCn1cc(Cl)c(C(=O)N2CCCn3cc(-c4ccccc4)nc32)n1 | -11.8% |  |  |
| CC(=O)N[C@@H]1CN(Cc2cn[nH]c2-c2ccc(F)cc2)C[C@H]1CO | -7.37% |  |  |
| COc1cccc(CC(=O)N2CCC(N3C(=O)CCC3C(=O)NCc3ccccc3)CC2)c1 (stereo not drawn) | -14.4% |  |  |
| CN(CC#N)C(=O)[C@H]1CN(Cc2ccccc2)C[C@H]1C(=O)O | -15.6% |  |  |
| CN1CCC(N2CCC[C@H]2c2nc(-c3ccc(OC4CCCCC4)nc3)no2)CC1 |  |  | 28.2 µM (active) |
| Cc1ccc(C)c(S(=O)(=O)c2nnn3c2nc(NCc2ccc(F)cc2)c2ccccc23)c1 |  |  | 28.2 µM (active) |
| O=C(c1cn[nH]c1)N1CC2(CN(Cc3cccc(Cl)c3)CC2COc2ccccc2)C1 (stereo not drawn) |  |  | 79.4 µM (active) |
| COc1ccc(S(=O)(=O)N2CCCC(Cn3cnc4cccnc43)C2)cc1 (stereo not drawn) | -22.5% |  |  |
| Cn1ncc(N2CCC(C(=O)NC3CCCC3)C2)cc1=O (stereo not drawn) | -3.98% |  |  |
| CCCN(CC1CCOC1)C(=O)Nc1cc(F)ccc1F (stereo not drawn) | -6.36% |  |  |
| CNC(=O)c1cn2c(n1)CN(C(C)=O)CC2 |  | inactive [at 174 µM] |  |
| NC(=O)c1cccc(-c2ncc3c(n2)OCCN(c2cccc(C(F)(F)F)c2)C3=O)c1 |  |  | 15.8 µM (active) |
| COCC1CN(C)CC12CCN(C(=O)C1CCOCC1)CC2 (stereo not drawn) | -0.42% |  |  |
| COCCCNC(=O)N1CCC(Cc2noc(-c3ccncc3)n2)C1 (stereo not drawn) | -18.9% |  |  |
| CCc1nc(N(C)Cc2nccn2Cc2ccccc2)c2cnn(C)c2n1 | -36.8% |  |  |
| O=C(CC1COCCN1)N1CCC(OCc2cccnc2)CC1 (stereo not drawn) | -4.09% |  |  |
| CC1(C)[C@H](Cc2cc(CC3CCCCC3)on2)C[C@@H]1NC(=O)C1CCC1 |  |  | 39.8 µM (active) |

| Structure (SMILES) | activity change, negative = cytotoxicity | outcome | Potency |
| --- | --- | --- | --- |
| COCC(=O)NC1CCC12CCN(C(=O)Nc1ccccc1)CC2 (stereo not drawn) | -13.9% |  |  |
| Cc1nc(CCNC(=O)C2CCCN(c3nc(-c4ccccc4)nc4c3CCC4)C2)n[nH]1 (stereo not drawn) | -19.5% |  |  |
| CCNC(=O)[C@@H]1C[C@@H](NC(=O)c2csc(C)c2CC)CN1C1CCCC1 | -28.1% |  |  |
| Cc1cccc(C(=O)N[C@@H]2CN(c3ncccn3)C[C@H]2CO)n1 | -7.33% |  |  |
| CN1Cc2c(cc(N3CCOCC3)nc2-c2cccc(F)c2)C1=O |  |  | 8.91 µM (active) |
| CC(C)c1nc2c(c(-c3ccc(Cl)cc3)n1)CN(C(=O)c1ccccc1)CC2 | -19.8% |  |  |
| CC(C)(C)n1nnnc1C1CC2(CCOCC2)C(=O)N1Cc1ccc(F)cc1 (stereo not drawn) | -0.724% |  |  |
| O=C(NCc1cccnc1)C1CCC(=O)N1C1CCNCC1 (stereo not drawn) | -3.85% |  |  |
| COc1cccc([S+](=O)([O-])N2CCC3(CC2)C(=O)NN=C3c2ccncc2)c1 | -38.1% |  |  |
| Cc1ccc(CN2CCNC(=O)C2CC(=O)NC2(CO)CCCC2)cc1 (stereo not drawn) | -0.757% |  |  |
| CC(C)CNC(=O)c1nnn2c1COC(c1ccc(Br)cc1)C2 (stereo not drawn) | -19.1% |  |  |
| Cc1ccccc1OCC(=O)N1CCC2(CC1)NC(=O)N(Cc1ccccc1)C2=O | -1.63% |  |  |
| COc1ncccc1Nc1ncc(-c2ccccc2)c2c1OCC2 | -15% [at 138 µM] |  |  |
| COc1ccc(-c2cc(N3CCC(NC(=O)c4ccoc4)CC3)n[nH]2)cc1 | -20.6% |  |  |
| CN(C)C(=O)C1CN(C(=O)C2CCCC2)CC12CCOCC2 (stereo not drawn) |  | inactive |  |
| COCCN1CCOC2(CCN(Cc3ccc(F)cc3F)CC2)C1=O | -26.7% [at 138 µM] |  |  |
| CC1(C)[C@H](Cc2cc(CC3CCCCC3)on2)C[C@@H]1NC1CCOCC1 |  |  | 31.6 µM (active) |
| Cc1cccc(C(=O)N2C[C@@H](COc3ccccc3)[C@H](C(N)=O)C2)c1 | -10.5% |  |  |
| O=C(Cn1nc2c(cc1=O)CCCC2)NC1CCCc2c1[nH]c1c(Cl)cccc21 (stereo not drawn) | -11.9% |  |  |
| C1CCC(COCCc2noc(C3CNC3)n2)C1 |  |  | 7.94 µM (active) |
| Cc1ccc2nc3n(c2c1)[C@@H](CNC(=O)c1ccc(C#N)cc1)COC3 |  |  | 89.1 µM (active) |
| CC(C)CNc1ncnc2c1CN(C1CCC1)C(=O)CN2C | -28.4% |  |  |
| COC[C@@H]1CN(Cc2ccccn2)C[C@H]1C(=O)N(C)C | -6.36% |  |  |
| COc1ccc(CC(=O)Nc2cc(-c3cccnc3)nn2-c2ccccc2)cc1 |  | inactive |  |

| Structure (SMILES) | activity change, negative = cytotoxicity | outcome | Potency |
| --- | --- | --- | --- |
| Cc1ccccc1NC(=O)Nc1ccnn1C1CCN(C(=O)CCN)CC1 | -3.4% |  |  |
| COc1ccc(-c2[nH]nc3ncc(C(=O)Nc4ccccc4)nc23)c(C)c1 |  |  | 28.2 µM (active) |
| O=C(NCc1ccc(F)c(F)c1)c1ccc2nnc(-c3cccnc3)n2c1 | -18.6% |  |  |
| Cc1nn(-c2ccc(C(C)C)cc2)c(C)c1[C@@H]1C=C[C@@H](NC(=O)Nc2ccccc2)C1 |  |  | 50.1 µM (active) |
| COc1ccccc1CN(C(=O)c1cccc(-c2noc(C)n2)c1)C1CC1 | -18.6% |  |  |
| CC(C)CCN1C(=O)CC[C@]2(C(=O)N3CCN(C)CC3)CCCC[C@@H]12 | -21.4% |  |  |
| COc1ccc(CN2C(=O)CO[C@H]3CN(Cc4cccnc4)C[C@H]32)cc1 | -16.6% [at 174 µM] |  |  |
| O=C(c1cccc(F)c1)N1CCC(CCOc2ccc(F)cc2)C1 (stereo not drawn) |  |  | 39.8 µM (active) |
| Cn1ncc2c(C(=O)NCc3cccnc3)cc(C(C)(C)C)nc21 |  |  | 44.7 µM (active) |
| CC(C)(C)C(=O)N1CCCC1C(=O)N1CCC(N2Cc3ccccc3C2=O)CC1 (stereo not drawn) | -10.6% |  |  |
| CC(C)c1ccc(C(=O)N2C[C@@H]3CCCN4CCC[C@@H]([C@H]34)[C@H]2CCCC(=O)N2CCOCC2)cc1 | -9.71% |  |  |
| CN1C[C@@H](NC(=O)COc2ccccc2)C[C@H]1c1nc(-c2ccc3c(c2)OCO3)no1 | -28.1% [at 174 µM] |  |  |
| CC1=C[C@@H](CC#N)[C@H](C(C)C)C[C@H]1CC(=O)N1CCN(C)CC1 | -19.7% [at 174 µM] |  |  |
| CN(C)C[C@@H]1CN(S(C)(=O)=O)C[C@H]1NC(=O)c1cccc(F)c1 | 1.85% |  |  |
| Cn1c([C@H]2CCN(C3CCOCC3)C2)nc2ccccc21 | -5.14% [at 230 µM] |  |  |
| COC(=O)[C@@H]1C[C@@H](NC(=O)c2ccc(-c3nnn(C)n3)cc2)CN1C | 0.0956% |  |  |
| COc1ccc2ccc(OCc3nc(C(=O)N4CCC(=O)NCC4C)co3)cc2c1 (stereo not drawn) | -26.5% |  |  |
| O=C(NC1CCCCC1)N1CCCCCC1c1nc(-c2cccnc2)no1 (stereo not drawn) | -26.4% |  |  |
| CCn1ncnc1CN1CCC2(CC1)CC(C(=O)O)N(C(C)=O)C2 (stereo not drawn) | -11% |  |  |
| COc1cccc([S+](=O)([O-])N2CCC3(C2)N=C(c2ccncc2)C(=O)N3)c1 (stereo not drawn) | -25.3% |  |  |
| CCOc1ccccc1CN1CCN(C2CCN(C(C)C)CC2)C(CCO)C1 (stereo not drawn) | -19.7% |  |  |
